CSC inhib: cancer stem cell inhibition | cancer stem cell-like cells viability, luminescence | inhibition, % at 7.5 µM | hit rate 1.1% among 300,000; in the data active means inhibition above about 75%; tested in HMLE shEcad cells
697 NFkB inh: lowers PMA/ionomycin-induced NF-kB signal in 697 B cells | 697 B-cell NF-kB luciferase reporter, 16 h | inhibition, % at 4 µM | hit rate 0.33% among 330,000 | AID 435022; in the data active means inhibition above about 35%
Mdm2-MdmX inh: inhibitors of human Mdm2/MdmX interaction. SaOS-2 split-luciferase Mdm2/MdmX complementation, luminescence. hit rate 3% among 330,000. O15151+Q00987. AID 485346. inhibition, % at 8 µM;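 active means inhibition of at least 50% at 8 µM in the primary screen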
Target sequence (O15151 whole entry, looked up): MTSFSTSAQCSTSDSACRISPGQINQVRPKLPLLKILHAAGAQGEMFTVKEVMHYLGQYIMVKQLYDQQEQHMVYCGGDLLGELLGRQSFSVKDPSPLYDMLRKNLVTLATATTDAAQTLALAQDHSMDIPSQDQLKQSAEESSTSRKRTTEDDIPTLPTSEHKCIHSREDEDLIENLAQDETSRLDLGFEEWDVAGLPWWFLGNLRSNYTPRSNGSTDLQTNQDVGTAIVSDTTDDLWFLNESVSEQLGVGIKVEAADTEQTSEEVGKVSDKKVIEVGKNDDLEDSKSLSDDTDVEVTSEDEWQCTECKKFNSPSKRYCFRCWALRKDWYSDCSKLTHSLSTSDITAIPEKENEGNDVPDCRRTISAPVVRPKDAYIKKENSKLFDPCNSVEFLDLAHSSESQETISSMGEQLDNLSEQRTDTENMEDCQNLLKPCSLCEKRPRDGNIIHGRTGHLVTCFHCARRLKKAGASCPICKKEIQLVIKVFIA
Target sequence (Q00987 whole entry, looked up): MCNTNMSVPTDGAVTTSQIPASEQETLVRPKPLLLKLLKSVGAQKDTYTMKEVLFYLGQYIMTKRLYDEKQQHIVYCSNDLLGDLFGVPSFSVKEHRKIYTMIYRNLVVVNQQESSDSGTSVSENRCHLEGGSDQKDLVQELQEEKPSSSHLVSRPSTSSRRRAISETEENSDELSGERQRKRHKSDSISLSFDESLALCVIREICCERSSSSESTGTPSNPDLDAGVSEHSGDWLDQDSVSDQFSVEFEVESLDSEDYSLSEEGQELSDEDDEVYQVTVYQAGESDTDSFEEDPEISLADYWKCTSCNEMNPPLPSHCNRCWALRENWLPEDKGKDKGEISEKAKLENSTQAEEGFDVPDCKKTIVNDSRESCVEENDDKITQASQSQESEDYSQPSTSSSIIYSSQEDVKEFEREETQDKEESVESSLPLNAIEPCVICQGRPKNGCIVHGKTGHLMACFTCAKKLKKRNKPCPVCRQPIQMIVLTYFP
Beta apoptosis: beta cell apoptosis inhibition; INS-1E cytokine-induced death, ATP luminescence, 48 h; percent of positive-control rescue, neutral wells zero; protection from apoptosis, % (test concentration not listed); hit rate 0.8% among 300,000;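 active means Every replicate reaches about 75%, or at least half do and their mean reaches it too, limit read from the data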;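 further: higher means more ATP so stronger rescue from cytokine killing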
Jurkat NFkB inh: lowers PMA/ionomycin-induced NF-kB signal in Jurkat cells; inhibition, % at 4 µM; hit rate 0.53% among 330,000; PMA/ionomycin-induced NF-kB luciferase reporter, luminescence; in the data active means inhibition above about 50%
Gli-Sufu antag: blocks Gli-Sufu signaling in a luciferase reporter. Sufu-KO-LIGHT fibroblasts, Gli luciferase reporter luminescence. inhibition, % at 5 µM. hit rate 0.74% among 340,000;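 active means inhibition above about 55%, limit read from the data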
Jurkat NFkB conf: inhibitors of the PMA/ionomycin-induced NF-kB reporter in Jurkat cells, retest; shares compounds with Jurkat NFkB inh; Jurkat NF-kB luciferase, 16 h; inhibition, % at 4 µM; hit rate 27% among 2,700;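 active means inhibition reaching about 45% at 4 µM in either replicate, limit read from the data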
697 NFkB conf: inhibitors of the PMA/ionomycin-induced NF-kB reporter in 697 B cells, retest; shares compounds with 697 NFkB inh; 697 B-cell NF-kB luciferase, 16 h; inhibition, % at 4 µM; hit rate 35% among 2,000; in the data active means inhibition mostly above about 28%, no sharp cut-off; inactive means mostly below about 22%
Mdm2-MdmX conf: confirmation of human Mdm2/MdmX interaction inhibitors; hit rate 55% among 10,000; Mdm2-MdmX binding, luminescent assay; shares compounds with Mdm2-MdmX inh; inhibition, % at 8 µM; in the data active means inhibition above about 40%
FLuc counter: inhibits full-length luciferase, flagging false Mdm2/MdmX hits; shares compounds with Mdm2-MdmX inh; SaOS-2 full-length luciferase counterscreen, luminescence; inhibition, % at 8 µM; hit rate 77% among 6,200; AID 504607;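 active means mean inhibition at 8 µM reaching about 37%, which flags the compound as non-specific, limit read from the data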;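 further: p53-null SaOS-2 cells with luciferase driven by a doxycycline-inducible promoter; compound on cells about two nights before reading with doxycycline added after day one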
Large screens that a line does not name were inactive (follow-up assays come after a bar, where shown); ! = a repeat was not active. The list is not random: actives were taken first. Their share in the collection is about 4.5%.

CC(=O)n1cc(N(C(=O)CCl)c2ccccc2)c2ccccc21	Mdm2-MdmX inh 97, Jurkat NFkB inh 72 | Jurkat NFkB conf inactive | Mdm2-MdmX conf 100 | FLuc counter 51
C/C(=N\NC(=O)c1cc(-c2cccs2)nc2ccccc12)c1ccccn1	CSC inhib 135.9, Mdm2-MdmX inh 79.7, Beta apoptosis 102.2, Jurkat NFkB inh 55.1, Gli-Sufu antag 93.5 | Jurkat NFkB conf inactive | Mdm2-MdmX conf 74.8 | FLuc counter inactive
COCc1cc(=O)n2[nH]cc(-c3ccsc3)c2n1	none
CC1=Nc2cc(C(=O)NCC3CCCO3)ccc2Sc2ccc(Br)cc21 (centres undefined)	Mdm2-MdmX inh 56, Jurkat NFkB inh 52 | Jurkat NFkB conf inactive | Mdm2-MdmX conf 60 | FLuc counter 61
COc1ccc(C=C2C(=O)c3ccccc3C2=O)cc1O	none (no result: Beta apoptosis)
CC(Sc1nnc2n1CCCCC2)C(=O)Nc1ccc(S(N)(=O)=O)cc1 (centres undefined)	none (no result: CSC inhib, Beta apoptosis)
CCCCCc1ccc(OCCCC[n+]2ccc(C)cc2)c(CCCCC)c1	Mdm2-MdmX inh 96.2, Beta apoptosis 111.3, Jurkat NFkB inh 53.9, Gli-Sufu antag 86.2 | Jurkat NFkB conf 54.3 | Mdm2-MdmX conf 86.1 | FLuc counter 55.2
COc1ccc(/C=C2\CN(Cc3ccccc3)C/C(=C\c3ccc(OC)c(O)c3)C2=O)cc1O	CSC inhib 119, Mdm2-MdmX inh 98, Beta apoptosis 104, Jurkat NFkB inh 53 | Jurkat NFkB conf inactive | Mdm2-MdmX conf 100 | FLuc counter 51
O=C1C(Cl)=C(NCCc2ccccc2)C(=O)c2ccccc21	none (no result: CSC inhib, 697 NFkB inh, Mdm2-MdmX inh, Beta apoptosis, Jurkat NFkB inh)
Brc1ccc2nc(-c3c[nH]c4ccccc34)cn2c1	none | Jurkat NFkB conf inactive
Cc1cc(S(=O)(=O)N2CCOCC2)ccc1OCC(=O)NCCN1CCOCC1	none
Nc1nc(N2CCN(c3ccccn3)CC2)nc2ccccc12	none
COCc1nnc(NC(=O)CS(=O)(=O)c2ccc(C)cc2)s1	none
CCCCCCCCCCn1ccc(=N)cc1	Mdm2-MdmX inh 85.2, Beta apoptosis 116.4, Jurkat NFkB inh 75.2, Gli-Sufu antag 88.3 | Jurkat NFkB conf 75.0 | Mdm2-MdmX conf 90.2 | FLuc counter 51.4
Cc1ccccc1Cn1nnc2c1C(=O)c1ccccc1C2=O	none (no result: Beta apoptosis)
Cc1ccc(S(=O)(=O)N2CCCC2C(=O)NCc2ccccc2F)cc1 (centres undefined)	none
Cc1cccnc1Nc1nc(-c2ccccn2)cs1	CSC inhib 100.6, Mdm2-MdmX inh 74.3, Beta apoptosis 100.7, Jurkat NFkB inh 81.0 | Jurkat NFkB conf inactive | 697 NFkB conf inactive | Mdm2-MdmX conf inactive
Cc1ccc(NC(=O)c2nc[nH]c2C(=O)NCCCCNC(=O)c2[nH]cnc2C(=O)Nc2ccc(C)cc2)cc1	Mdm2-MdmX inh 80, Jurkat NFkB inh 50 (no result: CSC inhib) | Jurkat NFkB conf inactive | Mdm2-MdmX conf inactive
O=C(/C=C\Nc1ccccc1Br)c1ccc2c(c1)OCO2	none | Jurkat NFkB conf inactive | 697 NFkB conf inactive
COc1ccc(C2=NOC(COc3ccc4c(C)cc(=O)oc4c3)C2)c(OC)c1 (centres undefined)	Mdm2-MdmX inh 56.0, Jurkat NFkB inh 51.0 | Jurkat NFkB conf inactive | Mdm2-MdmX conf 56.4 | FLuc counter 60.3
CC(NCC(O)COc1ccc2ccccc2c1)c1ccccc1 (centres undefined)	none
O=C(/C=C\Nc1cccc(F)c1)c1ccc2c(c1)OCO2	none | Jurkat NFkB conf inactive | 697 NFkB conf inactive
N/C(=N\OCc1ccc([N+](=O)[O-])cc1)c1ccccn1	Mdm2-MdmX inh 76, Jurkat NFkB inh 60 | Jurkat NFkB conf 65 | Mdm2-MdmX conf 67 | FLuc counter 44
CCc1ccc(CCC(=O)Nc2sc3c(c2C#N)CCCC3)o1	Mdm2-MdmX inh 50, Jurkat NFkB inh 56 | Jurkat NFkB conf inactive | Mdm2-MdmX conf 68 | FLuc counter 83
Oc1ccccc1N=Nc1nc(-c2ccccc2)c(-c2ccccc2)[nH]1	Mdm2-MdmX inh 86.5, Beta apoptosis 86.0, Jurkat NFkB inh 58.5, Gli-Sufu antag 93.0 (no result: CSC inhib) | Jurkat NFkB conf 75.9 | Mdm2-MdmX conf 86.0 | FLuc counter 49.7
C/C(=N\NC(=O)c1cccc(Br)c1)c1ccccn1	CSC inhib 138.8, Mdm2-MdmX inh 100.4, Beta apoptosis 104.9, Jurkat NFkB inh 91.9, Gli-Sufu antag 89.3 | Jurkat NFkB conf inactive | Mdm2-MdmX conf 63.2 | FLuc counter 50.5
COc1ccc(OC)c(Nc2cc(-c3ccccc3)nc(N)n2)c1	Mdm2-MdmX inh 69.2, Jurkat NFkB inh 56.5 | Jurkat NFkB conf inactive | Mdm2-MdmX conf 71.3 | FLuc counter 72.3
CCN(C(=O)COC(=O)CNC(=O)c1ccc(C)cc1)c1c(N)n(Cc2ccccc2)c(=O)[nH]c1=O	none
C/C(=N\NC(=O)c1ccc(Cl)c(Cl)c1)c1ccccn1	CSC inhib 81.5, Mdm2-MdmX inh 83.5, Beta apoptosis 93.1, Jurkat NFkB inh 98.2 | Jurkat NFkB conf 53.4 | Mdm2-MdmX conf 81.5 | FLuc counter inactive
CC(=O)Nc1ccc(NC(=O)Cc2sc(-c3cccnc3)nc2-c2ccc(C)cc2)cc1	none
Cc1ccc(C(=O)NN(C)c2nc3ccccc3nc2C(F)(F)F)cc1	Mdm2-MdmX inh 69.9, Jurkat NFkB inh 55.7 (no result: Beta apoptosis) | Jurkat NFkB conf inactive | Mdm2-MdmX conf 53.7 | FLuc counter 61.4
COc1ccc(N(C(=O)c2snc(C(N)=O)c2N)C(C(=O)NC2CCCC2)c2cccs2)cc1OC (centres undefined)	none
CCCCn1c(N)c(N(CC)C(=O)C(c2ccccc2)c2ccccc2)c(=O)[nH]c1=O	none
CCN(CC)c1ccc(/C=N/NC(=O)c2cccc(S(=O)(=O)N3CCOCC3)c2)c(O)c1	CSC inhib 109.9, Mdm2-MdmX inh 75.4, Beta apoptosis 74.9, Jurkat NFkB inh 63.7 (no result: Gli-Sufu antag) | Jurkat NFkB conf inactive | Mdm2-MdmX conf 84.0 | FLuc counter 52.9
O=C(COC(=O)C1CC1)Nc1ccc(S(=O)(=O)N2CCOCC2)cc1	none
Cc1ccc2nc(-c3ccc4c(c3)OCCO4)cn2c1	Mdm2-MdmX inh 94.4, Jurkat NFkB inh 82.6, Gli-Sufu antag 65.2 | Jurkat NFkB conf 51.0 | Mdm2-MdmX conf 97.5 | FLuc counter 55.3
COc1ccc(-n2ncc3c(N4CCC(C)CC4)ncnc32)cc1	none | Jurkat NFkB conf inactive | 697 NFkB conf inactive
